# Data from the supplement of paper PMC10646978.
# ± gives the standard deviation.
# Legend:
# Details in all cases: modulator concentration 10 µM
# [1] = test system: RAW-Dual (murine macrophage reporter line); assay: NF-kB reporter (SEAP) activity fold change vs agonist alone; higher = enhanced NF-kB activity
# Outline: (§1)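 RAW-Dual murine macrophage reporter cells were plated at 50 000 per well in 384-well plates, pin-transferred compound to 10 μM final, and pre-incubated for 1 hour at 37 °C before a PRR agonist was added and the cells incubated overnight. NF-κB activity was read from supernatant SEAP with QUANTI-Blue at 620 nm absorbance, and IRF activity from Lucia luciferase with QUANTI-Luc by luminescence. Each signal was expressed as fold change by dividing by the mean agonist-only control on the same plate. Two replicate plates were averaged, with errors obtained by propagation.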
# [2] = test system: RAW-Dual (murine macrophage reporter line); assay: IRF reporter (Lucia luciferase) activity fold change vs agonist alone; higher = enhanced IRF activity
# Outline: as §1
# [3] = test system: RAW-Dual (murine macrophage reporter line); assay: viability score (confluency relative to resting cells, overnight) (fraction); higher = more viable, active = viable (0.7 or more)
# Outline: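 Two confluency masks, generated with IncuCyte software over all imaged wells, were applied to IncuCyte images of RAW-Dual macrophages. The cells, in 384-well plates, had been exposed overnight to 10 μM final compound. The viability score is confluency as a fraction of resting cells, and a compound met the cutoff only with both masks above 70% of resting cells.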
# [4] = agonist: CpG ODN 1826 0.5 ug/mL
SMILES,"NF-kB reporter [1, 4]",NF-kB reporter ([1]; agonist: LPS 0.1 ug/mL),NF-kB reporter ([1]; agonist: MPLA […]),IRF reporter ([2]; agonist: 3'3'-cGAMP 10 ug/mL),IRF reporter ([2]; agonist: LPS 0.1 ug/mL),IRF reporter ([2]; agonist: MPLA […]),viability score [3]
NC(=O)C1CCCN1c1ncccc1C(F)(F)F (stereo not drawn),1.16 ± 0.068,1.09 ± 0.089,0.994 ± 0.028,1.01 ± 0.088,1.06 ± 0.063,1.01 ± 0.1,0.997 (active)
O=C(C=Cc1ccc(Br)cc1)c1c(-c2ccccc2)c2cc(Cl)ccc2[nH]c1=O,0.876 ± 0.068,0.792 ± 0.055,1.03 ± 0.099,0.858 ± 0.039,1.4 ± 0.09,1.5 ± 0.16,0.997 (active)
Cc1ccc(Sc2ccccc2N2CCNCC2)c(C)c1,0.415 ± 0.1,1.22 ± 0.065,2.11 ± 0.33,0.462 ± 0.015,2.25 ± 0.3,2.42 ± 0.23,0.622 (inactive)
NC(Cc1cc(I)c(Oc2cc(I)c(O)c(I)c2)c(I)c1)C(=O)O (stereo not drawn),0.948 ± 0.23,0.984 ± 0.098,0.94 ± 0.073,0.901 ± 0.036,1.18 ± 0.2,1.12 ± 0.14,1 (active)
COc1ccccc1-n1ncc2c(C)nnc(SCC(=O)NCc3ccccc3Cl)c21,0.739 ± 0.33,0.987 ± 0.077,0.761 ± 0.19,0.781 ± 0.13,0.882 ± 0.15,0.781 ± 0.15,0.944 (active)
O=C(NC1CCC(F)(F)CC1)c1cc(Br)cs1,1.13 ± 0.064,0.996 ± 0.075,0.984 ± 0.04,0.833 ± 0.051,1.04 ± 0.052,1.03 ± 0.15,0.999 (active)
Cc1cc(CNC(=O)CCc2ccc(C(F)(F)F)cc2)c(C)o1,1.09 ± 0.061,1.01 ± 0.089,0.877 ± 0.038,1.2 ± 0.069,1.14 ± 0.068,1.25 ± 0.33,0.957 (active)
Cl.Clc1ccccc1CN1CCc2sccc2C1,0.93 ± 0.092,0.952 ± 0.11,0.916 ± 0.024,0.902 ± 0.05,1.01 ± 0.14,1.1 ± 0.25,0.992 (active)
CN1CCN(c2ccc(C(=O)Nc3n[nH]c4ccc(Cc5cc(F)cc(F)c5)cc34)c(NC3CCOCC3)c2)CC1,0.971 ± 0.043,1.21 ± 0.097,1.87 ± 0.11,0.129 ± 0.0061,0.482 ± 0.14,0.465 ± 0.13,0.947 (active)
O=C(Nc1cc2c(cc1Cl)OCCO2)c1cc(Cl)ccc1O,0.882 ± 0.068,0.902 ± 0.077,0.969 ± 0.092,1.08 ± 0.034,1.26 ± 0.16,1.45 ± 0.23,1.01 (active)
Cc1cc(C)n(CCCN2C(=O)c3cccc4cccc(c34)C2=O)n1,0.926 ± 0.084,1.04 ± 0.083,0.955 ± 0.11,0.993 ± 0.054,1.09 ± 0.075,1.14 ± 0.088,1.01 (active)
CNC(C)CCC=C(C)C.CNC(C)CCC=C(C)C (stereo not drawn) [Prestw-1023],1.07 ± 0.082,0.976 ± 0.12,1.01 ± 0.16,1 ± 0.047,1.17 ± 0.16,1.23 ± 0.28,1.04 (active)
Cl.Cl.O=C(O)COCCN1CCN(C(c2ccccc2)c2ccc(Cl)cc2)CC1 (stereo not drawn),0.906 ± 0.15,0.996 ± 0.29,0.892 ± 0.05,0.942 ± 0.029,1.17 ± 0.39,1.14 ± 0.11,0.987 (active)
COc1cc(C=NNc2ccc(C(=O)O)cc2)cc(Br)c1O,1.16 ± 0.13,0.97 ± 0.062,1.09 ± 0.1,0.198 ± 0.006,0.241 ± 0.061,0.223 ± 0.035,1 (active)
